PubChem BioAssay AID588338 (NMMLSC, 2011)
“And” between values parts separate entries of the source, which are not always exact repeats. Equal values may be shown once. In all, about 1,300 compounds went through this assay and about 20 (2%) were called active.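 Rule for the calls: active = inhibition above 50%, about 3 SD of the inhibition seen with non-fluorescent compounds; inactive = the rest.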 A selection follows.

Experiment: interference with GST/GSH bead binding – biochemical, cherry pick 1, flow cytometry, artefact control for arrestin-AP2 inhibitor project, confirmation (AID 588338);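 note: fluorescein maleimide labelled GST captured on 4 micron glutathione beads; higher means more loss of bead fluorescence from quenching or blocked binding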
Settings: GST-fluorescein binding to GSH beads, fluorescence, counter-screen; at 10 µM; active compounds read high

Structure (SMILES) | inhibition
O=C(c1ccc(S(=O)(=O)NCc2ccco2)cc1)N1CCN(c2ccccc2)CC1 | 8.86% (inactive)
Cc1ccc(CNC(=O)C2CC(=O)N(C3CCCCCCC3)C2)cc1 (centres undefined) | -4.09% (inactive)
CCC(=O)Nc1nc2ccccc2n1Cc1ccccc1C | 6.47% (inactive)
CCOc1ccc(-c2nnc(-c3ccco3)o2)cc1 | -7.89% (inactive)
CN1C(=O)/C(=C/c2ccco2)SC1=Nc1cccc(C(=O)O)c1 | 0.38% (inactive)
NS(=O)(=O)c1ccc2nc(NC(=O)C3=COCCO3)sc2c1 | -9.07% (inactive)
C/C(=N\Nc1ccc([N+](=O)[O-])cc1)c1ccc(-n2nncc2C(C)(C)C)cc1 | 2.54% (inactive)
COc1ccc(/C=C2\SC(=S)N(CCC(=O)Nc3ccccn3)C2=O)cc1OC | -0.03% (inactive)
CN(C)c1ccc(NC(=O)c2ccncc2)c2ccccc12 | -4.94% (inactive)
Cc1ccc(OCCCCc2c(C)n[nH]c2C)cc1 | -8.59% (inactive)
CC(NC(=O)c1cc2cc(Cl)ccc2oc1=N)c1ccccc1 (centres undefined) | -2.36% (inactive)
COc1cccc(-n2c(SCC(=O)c3c[nH]c4ccccc34)nc3ccccc3c2=O)c1 | 57.9% (active)
CC(=O)NCCNC(=O)c1cc(-c2cccc3ccccc23)nc2ccccc12 | 8.05% (inactive)
CCOc1ccc(C(=O)NC2CCN(CC(=O)NCc3cccs3)CC2)cc1 | -10.1% (inactive)
CCOC(=O)N1CCN(C(=O)CNC(=O)Cc2ccc(Cl)cc2)CC1 | -12.7% (inactive)
Cc1ccc(Nc2ccc(C(N)=O)cc2[N+](=O)[O-])cc1 | -6.5% (inactive)
O=c1[nH]c2ccccc2n2c(-c3ccccc3)nnc12 | 36.4% (inactive)
Cn1c(=O)c([N+](=O)[O-])c(Oc2ccccc2)c2ccccc21 | -0.63% (inactive)
Cc1ccc(CN2C(=O)CCC2C(=O)NCCCN2CCCCC2C)cc1 (centres undefined) | -11.5% (inactive)
CC(NCCc1ccc(S(N)(=O)=O)cc1)C(=O)NCc1ccccc1 (centres undefined) | 1.19% (inactive)
Cc1cccc(Nc2ccccc2C(=O)NCc2ccco2)c1C | -4.39% (inactive)
Brc1ccccc1C1Nc2cccc3cccc(c23)N1 | 1.35% (inactive)
Cc1cccc(C)c1NC(=O)C(Cl)C(=O)c1ccccc1 (centres undefined) | -5.59% (inactive)
COC(=O)C1CC2=C(CC(C)(C)CC2=O)N(c2ccccc2)C1=O (centres undefined) | -0.09% (inactive)
Cn1c(=O)c2c(nc(N/N=C/c3cccs3)n2Cc2ccc(Br)cc2)n(C)c1=O | 0.63% (inactive)
Cc1ccc(S(=O)(=O)N2CCCCC2)cc1NC(=O)c1cccnc1 | -0.2% (inactive)
COC(=O)c1cc(NC(=O)c2nn(C)c(=O)c3ccccc23)cc(C(=O)OC)c1 | -0.11% (inactive)

Structure (SMILES) | inhibition
CC(C)C[C@H](NC(=O)N1CCn2c1nc1ccccc12)C(=O)NC1CC1 | -5.48% (inactive)
CCC(C(=O)OC)n1cnc2c(oc3ccccc32)c1=O (centres undefined) | -1.51% (inactive)
Cc1cc(C(=O)Nc2ccc(C)c(S(=O)(=O)N3CCOCC3)c2)c2ccccc2n1 | 3.01% (inactive)
COc1ccc(CCNc2ncnc3c2nnn3Cc2ccccc2)cc1 | 4.82% (inactive)
CC(CN1CCCCC1)OC(=O)c1ccccc1Cl (centres undefined) | 0.92% (inactive)
Cc1cc(C(=O)OCC(=O)c2c(N)n(C)c(=O)n(C)c2=O)c(C)o1 | -2.19% (inactive) and 1.72% (inactive)
O=C(NCC1(N2CCCCC2)CCCCC1)c1cccc(S(=O)(=O)Nc2ccccc2Cl)c1 | -0.81% (inactive)
CN(C(=O)COC(=O)c1cc(=O)[nH]c2ccccc12)C1CCCCC1 | -4.98% (inactive)
Cc1ccc(S(=O)(=O)/N=C(/Nc2ccccn2)c2ccc(Cl)cc2)cc1 | -4.23% (inactive)
O=C(NCc1ccco1)c1ccc(CS(=O)(=O)Cc2ccc(F)cc2)o1 | -8.88% (inactive)
Cc1ccc(S(=O)(=O)N2CCN(C(=O)c3ccccc3-c3nc4ccccc4s3)CC2)c(C)c1 | -4.41% (inactive)
Cc1ccc(C)c(NC(=S)NNC(=S)Nc2ccc(C(C)C)cc2)c1 | 0.62% (inactive)
Cc1cccc(NC(=S)NC(=O)c2ccc(Br)o2)c1 | -2.99% (inactive)
CCn1c(=O)n(CC)c2cc(N3CCCC3)c(NC(=O)c3ccccc3Br)cc21 | -4.23% (inactive)
Cc1ccc(OCCCC(=O)Nc2ccc3c(c2)OCCO3)cc1 | -3.79% (inactive)
CC(Oc1ccccc1)C(=O)NN1Cc2ccccc2C1=N (centres undefined) | -4.56% (inactive)
Cc1cc(C)cc(Oc2nc3c(C)cccn3c(=O)c2/C=C(\C#N)C(=O)NC2CCS(=O)(=O)C2)c1 (centres undefined) | -0.21% (inactive)
COc1cc2c(cc1OC)CN(C(=O)c1cc(=O)c3ccccc3o1)CC2 | -0.62% (inactive)
COCCNC(=O)Nc1ccc2nc(-c3ccco3)c(-c3ccco3)nc2c1 | 22.4% (inactive)
COc1cc2c(cc1NC(=O)COC(=O)/C=C/c1ccccc1)oc1ccccc12 | -10.3% (inactive)
CCCc1ccc(-c2csc(NC(=O)Cc3cccs3)n2)cc1 | -4.6% (inactive)
NC(=O)C1CCN(C(=O)CC2C(=O)NCCN2Cc2cccc(Oc3ccccc3)c2)CC1 (centres undefined) | -3.68% (inactive)
Cc1ccc(C2(C)NC(=O)N(CC(=O)Nc3ccccc3C(=O)N3CCCCC3)C2=O)cc1 (centres undefined) | -3.63% (inactive)
Cc1ccc(Cl)cc1-c1ccc(/C=N/n2cnnc2)o1 | -2.14% (inactive)
CC(C)c1nnc(NC(=O)CCC(=O)N2CCN(c3cccc(Cl)c3)CC2)s1 | -10.6% (inactive)
O=C(C1CCCO1)N1CCN(S(=O)(=O)c2ccc(Br)cc2)CC1 (centres undefined) | -16.4% (inactive)
CC(C)(C)c1ccc(C(=O)NCCn2c(N)c(C#N)c3nc4ccccc4nc32)cc1 | 1.49% (inactive)
